# ELG1 DNA repair: ELG1-dependent DNA repair inhibition; HEK293T ELG1-luciferase reporter, luminescence, 16 h; DNA damage induced by 5-fluorouridine; Potency, µM (highest dose often 46.1 µM), for the others: top-dose activity change, negative = inhibition, usual class: inhibitors; 330,000 tested, 2.3% active; note: nearly all actives have a fitted effect of over 55% in size
#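 In this reporter screen, reduction of luminescence relative to DMSO vehicle indicated activity. Compounds and 5-fluorouridine were added together to 2,000 cells per well, incubated for 16 hr at 37 °C, then developed with ONE-Glo.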
# DT40 TDP1 CPT: growth inhibition of DT40 Tdp1-/-;hTDP1 cells with camptothecin (screen for TDP1 inhibitors); chicken DT40 Tdp1-/-;hTDP1 cells + 20 nM CPT, ATP luminescence, 48 h; Potency, µM (titrated, usually from 46.2 µM), inactives show at the highest dose activity change, negative = growth inhibition, hits mostly inhibitors; 420,000 tested, 12% active; AID 686979; note: nearly all actives have a fitted effect of over 55% in size
#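 Chicken DT40 Tdp1-/- cells complemented with human TDP1, 400 cells/well, exposed to compounds plus 20 nM camptothecin for at least 48 h at 37 C; viability read as ATP content by CellTiter-Glo luminescence.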
# VP16 counter: Gal4-VP16 reporter inhibition counter-screen; Potency, µM (series often up to 53.6 µM), inactives show top-dose activity, negative = inhibition, usual class: inhibitors; AID 2546; Drosophila S2 Gal4-VP16 UAS-luciferase, luminescence, 20 h; 310,000 tested, 3.5% active;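 note: Gal4-VP16 expression switched on by copper sulfate through the metallothionein promoter; nearly all actives have a fitted effect of over 50% in size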
# DT40 TDP1 no CPT: qHTS for Inhibitors of human tyrosyl-DNA phosphodiesterase 1 (TDP1): qHTS in cells in absence of CPT; Potency, µM (doses to about 46.2 µM), for inactives: top-dose activity change, negative = growth inhibition, actives largely listed as inhibitors; AID 686978, 2013; DT40 Tdp1-/- hTDP1 cells, no CPT, ATP luminescence, 48 h; 420,000 tested, 15% active; note: nearly all actives have a fitted effect of over 55% in size
#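 Growth of hTDP1-complemented DT40 Tdp1-knockout cells is measured by ATP luminescence after at least 48 hr compound exposure at 37 °C, with DMSO substituting for the 20 nM CPT used in the parallel screen.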
# RORg inh: inhibitors of mouse ROR gamma transcriptional activity; Potency, µM (top dose mostly 53.6 µM), inactives show at the highest dose activity change, negative = inhibition, hits mostly inhibitors; P51450; 310,000 tested, 5.4% active; Drosophila S2 Gal4-RORgamma UAS-luciferase reporter, 20 h; AID 2551; note: nearly all actives have a fitted effect of over 60% in size
# Target sequence (P51450 whole entry, looked up, the tested form may be a part): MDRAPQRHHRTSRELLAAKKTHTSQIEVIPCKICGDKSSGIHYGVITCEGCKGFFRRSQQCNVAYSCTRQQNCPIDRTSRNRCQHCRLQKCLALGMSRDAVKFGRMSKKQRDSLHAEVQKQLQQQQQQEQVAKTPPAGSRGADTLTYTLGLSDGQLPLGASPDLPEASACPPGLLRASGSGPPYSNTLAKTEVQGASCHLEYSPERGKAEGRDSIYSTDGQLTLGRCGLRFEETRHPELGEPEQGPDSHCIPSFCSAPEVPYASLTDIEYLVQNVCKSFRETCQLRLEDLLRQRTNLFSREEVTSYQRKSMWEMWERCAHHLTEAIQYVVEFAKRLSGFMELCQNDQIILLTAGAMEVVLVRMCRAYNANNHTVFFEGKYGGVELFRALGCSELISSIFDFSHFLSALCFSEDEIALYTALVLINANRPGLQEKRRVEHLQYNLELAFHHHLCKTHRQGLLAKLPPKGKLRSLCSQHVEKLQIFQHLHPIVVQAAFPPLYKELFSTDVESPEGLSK
#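 Stable Schneider cell line, Gal4 DNA-binding domain fused to ROR gamma, UAS-luciferase. Cmpd 1 hr RT → CuSO4 700 uM final → 20 hr RT → luciferase reagent 10 min → luminescence.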
# ALOX12 inh: inhibitors of human 12S-lipoxygenase ALOX12 | AID 1671190 | 580,000 tested, 1.1% active | P18054 | Potency, µM (series often up to 108 µM), inactives show at the top dose activity change, negative = inhibition, most hits filed as inhibitors | purified 12hLO, xylenol orange hydroperoxide absorbance
#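 Hydroperoxide product was detected by ferrous iron/xylenol orange as the 573 to 405 nm absorbance ratio. Arachidonic acid at 40 uM (final) was turned over for 30 min at room temperature by 150 nM human 12hLO, pH 7.0 Hepes buffer, after 15 min compound preincubation.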
# Numbers without * were called inactive; ? = inconclusive; . = not tested or not shown; [ ] = remark or other dose. Shown are actives, neighbours in structure and some others; about 15% of the full set was active somewhere. Calls come from the whole dose curve; as a rule, active = well fitted curve in the direction sought with a large enough effect; inconclusive = small, poorly fitted or top-dose-only effect, or another doubt; inactive = no such curve, though single readings can be large; an effect the other way counts as inactive or inconclusive. % is set by controls: 0 for no effect and ±100 for the full control effect; potency is the fitted concentration of half-maximal effect.
SMILES,ELG1 DNA repair,DT40 TDP1 CPT,VP16 counter,DT40 TDP1 no CPT,RORg inh,ALOX12 inh
CN(CC1(C)CCOCC1)C(=O)NCc1ccco1,.,.,.,.,.,44.7%
COc1ccc(-c2noc(-c3nc(C(C)C)no3)n2)cc1,.,.,.,.,.,32.4%
CCC(C)[C@H]1CN=C(N)N1CCc1cccc(F)c1 (stereo partly drawn),.,18.4µM*,.,13µM*,.,4.1%
COc1ccc(C(=O)c2c(C)oc3cc(C#N)c(C#N)cc23)cc1,.,.,.,.,.,-22.5%
CCOC(=O)Cc1csc(NC(=O)c2sc3nc4ccc(C)cc4cc3c2N)n1,?,-0.1%,?,5.4%,-36.3%,?
O=C(Cc1ccccc1)N/N=C/c1cc(Br)c(Br)o1,?,4.5%,-2.6%,-9.3%,39.2%,-1.3%
CCOc1ccc(Br)cc1C1C(C#N)=C(N)Oc2cc3c(cc21)OCO3 (stereo not drawn),.,.,.,.,.,7.08µM*
CCn1c(=O)c2cc(C(=O)N(CCN(C)C)Cc3ccccc3)sc2c2ccccc21,.,-25.6%,.,20.6µM*,.,?
CC(C)CC1C(=O)N(Cc2cn(Cc3ccco3)nn2)CCS(=O)(=O)N1Cc1ccc(-c2ccc(Cl)cc2)cc1 (stereo not drawn),.,18.4µM*,.,13µM*,.,?
CCCNC(=O)C(Cc1ccc(Cl)cc1)NC(=O)c1ccc(-c2ccccc2)cc1 (stereo not drawn),?,8.2µM*,.,6.51µM*,.,6.4%
COc1cc(C(C(=O)NC2CCCC2)N(Cc2ccco2)C(=O)c2snc(C(N)=O)c2N)cc(OC)c1OC (stereo not drawn),3.8%,3.1%,?,?,14.4%,?
COCC(C)n1c(C)cc(C(=O)COc2ccc(S(=O)(=O)N3CCOCC3)cc2Cl)c1C (stereo not drawn),-25.7%,20.6µM*,-6.5%,?,0.7%,?
O=C(NC(=S)N1CCCC1)c1ccccc1F,3.0%,-6.6%,.,-16.5%,.,?
CCCCCn1c(COc2ccccc2Cl)n[nH]c1=S,.,.,.,.,.,28.2µM*
COc1cc(CN2CCCC(C(=O)Nc3ccccc3Oc3cccnc3)C2)ccc1F (stereo not drawn),6.9%,?,-0.2%,16.4µM*,33.2%,2.0%
CC(C)n1cnnc1CC1CCN(C(=O)C2(c3ccccc3)CC2)C1 (stereo not drawn),.,.,.,.,.,40.1%
CN(C)c1cccc(C(=O)NC2CCN(c3cnn(C)c(=O)c3)CC2)c1,.,.,.,.,.,49.6%
CC(C)OC(=O)/C(=C/c1ccc2c(c1)c1ccccc1n2C)NC(=O)c1ccccc1,20.6µM*,?,3.9%,10.3µM*,?,2.1%
COc1ccc(CNC(=O)CCN2C(=S)NC(C)(C)CC2C)cc1 (stereo not drawn),0.9%,6.3%,12.8%,9.7%,?,?
COc1ccc(/C=N/NC(=O)c2ccccc2Cl)cc1CSc1nc2ccccc2s1,-0.6%,5.8µM*,12.4%,4.61µM*,-20.9%,-22.4%
CCOc1ccc(C2C=C(c3ccccc3)Nc3nnnn32)cc1 (stereo not drawn),?,-22.6%,-0.2%,?,26.7%,-14.0%
CCOC(=O)N1CCc2c(sc3c2c(=O)n(Cc2ccccc2)c(=O)n3Cc2cccc(Cl)c2)C1,.,10.3µM*,.,20.6µM*,.,0.0%
COc1cc(C(=O)N2C[C@@H](C)[C@@](C)(O)C2)ccn1,.,.,.,.,.,24.5%
O=C(O)/C=C/c1cccc(Cl)c1,.,.,.,.,.,-0.2%
Cc1ccc(C)c(S(=O)(=O)N2CCN(C(=O)C3CCN(c4ncnc5sc(C)c(C)c45)CC3)CC2)c1,?,14.6µM*,.,10.3µM*,.,-14.0%
SMILES,ELG1 DNA repair,DT40 TDP1 CPT,VP16 counter,DT40 TDP1 no CPT,RORg inh,ALOX12 inh
COc1cccc(C(C(=O)NCc2ccccc2)N2CCN(c3cccc(C)c3C)CC2)c1OC (stereo not drawn),.,18.4µM*,.,18.4µM*,.,3.4%
CCN1C(=O)C(O)(CC(=O)c2cccc(-n3cccc3)c2)c2ccccc21 (stereo not drawn),7.2%,?,11.2%,16.4µM*,?,-28.3%
COc1ccc2cc(C(=O)OC(C)C(=O)NC(C)(C)C)c(C)nc2c1 (stereo not drawn),.,.,.,.,.,37.4%
C=C(C)Cn1c(Sc2nc3ccccc3[nH]2)nc2c1c(=O)[nH]c(=O)n2C,25.9µM*,-22.1%,-8.6%,-4.7%,1.2%,39.5%
COC(=O)C1=C(C)N(Cc2ccc(Cl)cc2)C(=S)NC1c1ccc(OC)cc1 (stereo not drawn),.,.,.,.,.,39.8µM*
CN(CCC(O)c1ccccc1)Cc1cn(-c2ccccc2)nn1 (stereo not drawn),.,.,.,.,.,35.1%
O=C(c1ccccc1)[C@@H]1[C@@H](C(=O)c2ccc(F)cc2)[C@@]2(C(=O)Nc3ccccc32)[C@H]2c3ccccc3C=CN12,?,23.1µM*,-11.8%,14.6µM*,-39.5%,?
O=[S+]([O-])(c1cccnc1)c1nnn2c1nc(NCc1ccc(F)cc1)c1ccccc12,.,.,.,.,.,7.9%[6.33 µM]
Cc1cc2nc(-c3ccc(SCC(=O)N4CCOCC4)nc3)[nH]c2cc1C,?,25.9µM*,?,?,-38.4%,-15.0%
Cc1ccc(Nc2n[nH]c(=S)s2)c(C)c1,.,-14.8%,.,?,.,25.1µM*
C#CCN(C[C@@H]1[C@@H](OC(=O)NCc2ccco2)[C@@H](OC(=O)NCc2ccco2)Cn2c(=O)ccc(=O)n21)S(=O)(=O)c1ccc(C)cc1,.,4.61µM*,.,4.61µM*,.,-18.4%
CCN1C(=O)/C(=C/c2cn(-c3ccccc3)nc2-c2cccnc2)SC1=S,.,-8.1%,.,-33.6%,.,4.6%
CCOC(=O)[C@]12CCC=C1N(Cc1ccco1)C(=O)[C@H](CC(=O)NCc1ccc(OC)c(OC)c1)C2,.,-23.5%,.,-19.6%,.,0.0%
CC(=O)Nc1cc(-c2ccc(N)nc2)cn2c(-c3cccc(C(F)(F)F)c3)cnc12,.,?,.,14.6µM*,.,?
C=CCn1c(C(CC)CC)nc2ccccc21,?,10.2%,-14.5%,-24.0%,6.31µM*,184.3%

# Screening data: PubChem BioAssay, National Center for Advancing Translational Sciences (NCATS)
